AMA1 RON2 block – inhibitors of Plasmodium falciparum AMA1-RON2 interaction. AlphaScreen AMA1-biotinylated RON2 peptide binding. Potency, µM (doses to about 58.2 µM), usual class: inhibitors. hit rate 0.2% among 360,000. AID 720542; further: nearly all actives have a fitted effect of over 45% in size
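AMA1 (3D7) with his tag at 25 nM final met compounds first, then biotinylated RON2 peptide at 25 nM; detection used donor plus acceptor beads, 10 µg/mL apiece, read by AlphaScreen after 30 min at room temperature.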
NS1 function inh – inhibitors of influenza NS1 protein function. Potency, µM (titrated, usually from 46.1 µM). hit rate 0.4% among 270,000; calls by dose curve; further: actives are rising curves; nearly all actives have a fitted effect of over 50% in size
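OD600 was taken as the measure of yeast growth restored by compound in an NS1-expressing S. cerevisiae strain. Cells had been washed out of glucose medium and diluted 1:100 into galactose -URA medium, pH 6.0.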
AmpC inh no detg – blocks E. coli AmpC beta-lactamase in detergent-free assay; P00811; AmpC nitrocefin hydrolysis, absorbance 480 nm, 0.0001% Triton; Potency, µM (top dose mostly 57.1 µM), actives largely listed as inhibitors; hit rate 0.52% among 330,000; further: nearly all actives have a fitted effect of over 20% in size
Target sequence (P00811 whole entry, looked up): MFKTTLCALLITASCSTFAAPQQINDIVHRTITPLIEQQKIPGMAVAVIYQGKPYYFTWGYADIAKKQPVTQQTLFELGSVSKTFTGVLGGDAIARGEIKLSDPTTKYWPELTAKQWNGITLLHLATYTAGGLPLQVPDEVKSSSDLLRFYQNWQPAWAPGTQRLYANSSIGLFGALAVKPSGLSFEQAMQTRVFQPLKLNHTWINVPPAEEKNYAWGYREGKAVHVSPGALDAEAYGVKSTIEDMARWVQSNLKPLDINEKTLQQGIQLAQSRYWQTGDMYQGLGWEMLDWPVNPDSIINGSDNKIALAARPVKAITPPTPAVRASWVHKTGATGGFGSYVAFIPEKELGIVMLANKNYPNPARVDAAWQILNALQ
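AmpC (5.3 nM in the dispensed reagent) in 20 mM phosphate pH 7.0 with 0.01% (detergent screen) or 0.0001% Triton X-100 was preincubated with compounds for 15 min at room temperature. Nitrocefin was then added from an 800 uM solution, and hydrolysis was followed at 480 nm.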
AmpC detergent – AmpC beta-lactamase inhibition with detergent present. AmpC hydrolysis of nitrocefin, absorbance 480 nm, 0.01% Triton. P00811. hit rate 0.041% among 370,000. AID 485294. Potency, µM (top dose mostly 114 µM), actives largely listed as inhibitors; further: nearly all actives have a fitted effect of over 25% in size
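AmpC (5.3 nM in the dispensed reagent) in 20 mM phosphate pH 7.0 with 0.01% (detergent screen) or 0.0001% Triton X-100 was preincubated with compounds for 15 min at room temperature. Nitrocefin was then added from an 800 uM solution, and hydrolysis was followed at 480 nm.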
Of the large screens only hits and unclear results are named; the others gave an inactive call. The list is not random: actives were taken first. Their share in the collection is about 0.86%. Unless noted, the call rests on the fitted dose curve; in most records, active means well fitted curve in the direction sought with a large enough effect; inconclusive means small, poorly fitted or top-dose-only effect, or another doubt; inactive means no such curve, though single readings can be large; an effect the other way counts as inactive or inconclusive.

COc1cccc(CN2CCCN(Cc3ccc(F)cc3)S2(=O)=O)c1	none (no result: AMA1 RON2 block, NS1 function inh, AmpC inh no detg)
O=C1NC(=O)N(Cc2ccco2)C(=O)/C1=C/C=C/c1ccco1	AMA1 RON2 block inconclusive, AmpC inh no detg 12.6µM
Cc1ccc(S(=O)(=O)c2cn(Cc3ccccc3F)c3cc4c(cc3c2=O)OCO4)cc1	none (no result: AMA1 RON2 block, NS1 function inh, AmpC inh no detg)
C#CCn1c(S(=O)(=O)Cc2ccc(C)cc2)nc(-c2ccccc2)c1-c1ccccc1	none
CSc1ccc(CN(C)CC(=O)Nc2c(F)cccc2F)cc1	AmpC detergent inconclusive (no result: NS1 function inh)
COc1ccc(N=Nc2ccc3ccccc3c2)c(O)c1	AMA1 RON2 block inconclusive
Cc1cc(NC(=O)CSCC(=O)OCC(=O)Nc2ccc(OC(F)F)cc2)no1	none (no result: NS1 function inh)
O=C1CC(C(=O)N2CCN(c3ccccn3)CC2)CN1Cc1ccccc1Cl (stereo not given)	none (no result: NS1 function inh)
O=C(NNC(=O)c1cc2ccccc2cc1O)Nc1ccc(Br)cc1	AmpC inh no detg inconclusive, AmpC detergent inconclusive
O=C1C=CC2=C3c4cc(O)c(O)cc4CC3(O)COC2=C1O (stereo not given)	AMA1 RON2 block 2.82µM (no result: NS1 function inh, AmpC inh no detg, AmpC detergent)
COc1cc(Cl)ccc1NC(=O)COc1ccccc1C(=O)N1CCN(c2ccc(O)cc2)CC1	none
Cc1[nH]n(-c2ncc(-c3ccccc3)s2)c(=O)c1C(c1ccc(Cl)cc1)C(C#N)C#N (stereo not given)	NS1 function inh inconclusive, AmpC inh no detg 32µM
Cc1cc([N+](=O)[O-])cnc1Sc1nccn1C	AmpC detergent inconclusive
Cc1cc(NC(=O)CSCC(=O)OCC(=O)c2cccc(Br)c2)no1	AmpC inh no detg 32µM (no result: NS1 function inh)
O=C1c2cc(Br)ccc2N(Cc2ccc(Br)cc2)S(=O)(=O)C1c1cc(Cl)c(Cl)cc1[N+](=O)[O-] (stereo not given)	AmpC inh no detg 2µM (no result: NS1 function inh, AmpC detergent)
Cc1cc2c(NCc3ccccc3)ncnc2s1	none
COc1ccc(-c2cc(C(=O)Nc3cccc(S(=O)(=O)NCc4ccco4)c3)c3ccccc3n2)cc1OC	AmpC inh no detg 2µM
CCOc1ccc(C(=O)OCC(=O)Nc2cccnc2Cl)cc1OCC	none (no result: NS1 function inh, AmpC detergent)
O=C(NCCc1c[nH]c2ccccc12)c1ccc2c(c1)OCO2	none
CN[C@H]1C[C@@H](c2ccccc2)N(C(C)=O)C[C@H]1CO	none (no result: NS1 function inh, AmpC inh no detg, AmpC detergent)
C/C(=N\NC(=S)Nc1ccc(F)cc1)c1ccc2c(c1)OCCO2	AmpC inh no detg 20µM
COc1ccccc1NC(=O)C1=C(C)Nc2nc(SCc3ccccc3)nn2C1c1cccnc1 (stereo not given)	none (no result: AMA1 RON2 block, NS1 function inh, AmpC inh no detg)
Cc1ccc(N=Nc2ccc3ccccc3c2O)cc1	AMA1 RON2 block 2.82µM
CCCn1nc([N+](=O)[O-])c(C(C#N)c2nc3ccccc3s2)c(Cl)c1=O (stereo not given)	AMA1 RON2 block inconclusive, AmpC inh no detg 14.1µM
O=C(NCCc1nc2ccccc2[nH]1)/C(=C/c1ccc2c(c1)OCO2)NC(=O)c1ccccc1	AmpC inh no detg 10µM
Cc1ccc(C)c(S(=O)(=O)ON2C(=O)c3ccccc3C2=O)c1	AmpC detergent 50µM
COc1ccccc1N=Nc1nc(-c2ccccc2)c(-c2ccccc2)[nH]1	AMA1 RON2 block 35µM, AmpC inh no detg inconclusive
O=C(NCCN1CCOCC1)c1cc(-c2ccc(Cl)cc2)on1	none
CCN(CC)c1ccc(NC(=O)c2ccc3c(c2)c(C)c(C)n3C)cc1	AMA1 RON2 block 7.94µM (no result: NS1 function inh)
CCOc1ccc(CCNC(=O)COC(=O)c2ccc3c(c2)OCCO3)cc1OCC	AmpC detergent inconclusive (no result: NS1 function inh)
O=c1[nH]c(=S)n(Cc2ccco2)c(O)c1C=NCc1cccs1	AmpC inh no detg 17.8µM
Cc1cccc(N=C2NC(=O)/C(=C/C=C/c3ccco3)S2)c1C	AmpC inh no detg 32µM
O=C1CCC(C(=O)N2CCC(O)CC2)CN1CCc1ccc(Cl)cc1 (stereo not given)	none
O=C(O)c1ccc(/C=N\Nc2ccc(S(=O)(=O)N3CCOCC3)cc2[N+](=O)[O-])cc1	none
O=C(c1ccco1)N1CCN(c2ncnc3c2[nH]c2ccc(Cl)cc23)CC1	NS1 function inh 2.2µM (no result: AMA1 RON2 block)
CC(C)Cc1cc(C(=O)NCCN2CCOCC2)no1	AmpC inh no detg 0.5µM, AmpC detergent inconclusive
Cc1[nH]c2ccccc2c1/C=N/NC(=O)c1cccc(S(=O)(=O)Nc2cccc(C(F)(F)F)c2)c1	AmpC inh no detg 4.47µM
CCOC(=O)c1c(-c2ccc(C)o2)csc1NC(=O)CSc1nnnn1-c1ccccc1	NS1 function inh inconclusive, AmpC inh no detg 11.2µM
Cc1nnc(Sc2cc(NCCCO)c([N+](=O)[O-])c3nonc23)s1	AmpC inh no detg 28.2µM, AmpC detergent inconclusive
O=C(Cn1c(=O)oc2cc(S(=O)(=O)N3CCCC3)ccc21)N1CCN(c2ccccc2F)CC1	none
CN(C)c1cc2c3ccccc3n(C)c2cc1N	AMA1 RON2 block 3.55µM (no result: NS1 function inh, AmpC inh no detg, AmpC detergent)
O=C(OCCc1ccccc1)c1cc(O)c(O)c(O)c1	AMA1 RON2 block inconclusive (no result: NS1 function inh)
O=C1NC(=O)N(Cc2ccccc2)C(=O)/C1=C\C=C\c1ccco1	none (no result: NS1 function inh)
Cc1cn([C@H]2C[C@H](O)[C@@H](COC(N)=O)O2)c(=O)[nH]c1=O	none (no result: AMA1 RON2 block, AmpC inh no detg, AmpC detergent)
COc1cc(/C=C(/C#N)c2ccc(F)cc2)ccc1Oc1ccc([N+](=O)[O-])cn1	AmpC inh no detg 28.2µM
COCCNC(=S)Nc1ccc(N2CCOCC2)c(S(=O)(=O)Nc2ccccc2OC)c1	AmpC inh no detg 10µM (no result: NS1 function inh)
Cc1ccc(C)c2c1c1ccccc1n2C	none
CCN(CC)S(=O)(=O)c1ccc(O)c(NC(=O)c2ccc(N3CCOCC3)c([N+](=O)[O-])c2)c1	AmpC inh no detg 20µM
c1coc(-c2nc(-c3ccco3)c(-c3ccco3)nc2-c2ccco2)c1	AMA1 RON2 block 9.47µM, AmpC detergent inconclusive
C=CCOc1ccc(CN(C)CC(=O)N(CC(C)C)c2c(N)n(CC(C)C)c(=O)[nH]c2=O)cc1	AmpC inh no detg 6.3µM
CCN(CC)c1ccc(NC(=O)CSc2nc3ccccc3c(=O)[nH]2)cc1	AmpC inh no detg 20µM, AmpC detergent inconclusive
Cc1cc(-c2ccc(N=Nc3c(S(=O)(=O)O)cc4cc(S(=O)(=O)O)cc(N)c4c3O)c(C)c2)ccc1N=Nc1c(S(=O)(=O)O)cc2cc(S(=O)(=O)O)cc(N)c2c1O	AmpC detergent 13µM (no result: AMA1 RON2 block, NS1 function inh)
Cc1ccc(CS(=O)(=O)CC(C)(O)c2ccccc2)cc1 (stereo not given)	none
COc1cc(NC(=O)C2CCN(c3cnc4ccccc4n3)CC2)cc(OC)c1OC	none (no result: AMA1 RON2 block, NS1 function inh, AmpC inh no detg)
O=[N+]([O-])c1cccc(C=NN2CCCCCC2)c1	AMA1 RON2 block 18µM (no result: NS1 function inh, AmpC inh no detg, AmpC detergent)
Cc1cc(N2CCCC2=O)ccc1S(=O)(=O)NC1CCCCC1	none
CC(=O)N1CCc2c(sc3c2c(=O)n(-c2ccccc2)c(=O)n3CC(=O)c2ccc(F)cc2)C1	none (no result: AMA1 RON2 block, NS1 function inh, AmpC inh no detg)
Cc1cc(-c2nnc3n2N=C(c2ccccc2)CS3)n[nH]1	none
O=C(CS(=O)(=O)c1ccc(F)cc1)Nc1nccs1	AmpC inh no detg 31.6µM, AmpC detergent inconclusive (no result: NS1 function inh)
COc1ccc2c(c1)Sc1ccccc1N2	AMA1 RON2 block 15.8µM, AmpC detergent inconclusive (no result: NS1 function inh)
COC(=O)Cc1[nH]n(-c2ccccc2)c(=O)c1C(C)=Nc1ccccc1	none (no result: NS1 function inh)
O=C(c1ccco1)N1CCN(c2cc(=O)n(-c3ccc(Cl)cc3)c(=O)[nH]2)CC1	AmpC inh no detg 45µM, AmpC detergent inconclusive

Assay outcomes: PubChem, National Center for Advancing Translational Sciences (NCATS)
